Laboratory results published in the supplement of paper PMC11732987, “Enantioselective OTUD7B fragment discovery through chemoproteomics screening and high-throughput optimisation” (Communications Chemistry, 2025).
A number with no mark means an inactive call.

Columns and labels:
Assay in all cases: log2 ratio of Biotin-Ahx-Ub-VS probe labelling (fragment/DMSO); higher = less target engagement (more negative = stronger competition), active = hit call of the paper (q ≤ 0.05, log2 ratio ≤ -1)
Conditions in all cases: compound concentration: 200 uM; treatment time: 3 h
[1] = compound: CC(C)CN(C1CC1)C(=O)CCl
Procedure, shortened: (§1)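 Labelled DUBs were enriched with NeutrAvidin, digested with LysC and trypsin, and run by diaPASEF LC-MS/MS. The labelling used Biotin-Ahx-Ub-VS at 0.5 µM final for 1 h on HEK293T lysate (495 µg per sample) previously treated in triplicate with fragment at 200 µM or vehicle for 3 h. Values are average log2 fragment/vehicle ratios by unpaired t-test on global-median-normalised Spectronaut quantities of proteins with ≥2 unique peptides.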

[2] = compound: CC(NC(=O)CCl)c1cccs1
Procedure, shortened: as §1

[3] = compound: CC1CCCCC1NC(=O)CCl
Procedure, shortened: as §1

[4] = compound: CC1CCCCN1C(=O)CCl
Procedure, shortened: as §1

[5] = compound: CC1CN(CC(C)O1)C(=O)CCl
Procedure, shortened: as §1

[6] = compound: CN(C1CCCCC1)C(=O)CCl
Procedure, shortened: as §1

[7] = compound: Cc1cc(NC(=O)CCl)no1
Procedure, shortened: as §1

[8] = compound: Cc1cccc(NC(=O)CCl)c1
Procedure, shortened: as §1

[9] = compound: Cc1nc(NC(=O)CCl)sc1C
Procedure, shortened: as §1

[10] = compound: Cc1nnc(NC(=O)CCl)s1
Procedure, shortened: as §1

[11] = compound: Cl.Cc1ncsc1CNC(=O)CCl
Procedure, shortened: as §1

[12] = compound: ClCC(=O)N1CCCCCCC1
Procedure, shortened: as §1

[13] = compound: ClCC(=O)NC1(CCCC1)C#N
Procedure, shortened: as §1

[14] = compound: ClCC(=O)NCC1CCC1
Procedure, shortened: as §1

[15] = compound: ClCC(=O)NCC1CCCO1
Procedure, shortened: as §1

[16] = compound: ClCC(=O)NCc1ccco1
Procedure, shortened: as §1

[17] = compound: ClCC(=O)Nc1cccc(Cl)c1
Procedure, shortened: as §1

[18] = compound: ClCC(=O)NC(C1CC1)C1CC1
Procedure, shortened: as §1

UniProt Q14694, sequence (Q14694 whole entry): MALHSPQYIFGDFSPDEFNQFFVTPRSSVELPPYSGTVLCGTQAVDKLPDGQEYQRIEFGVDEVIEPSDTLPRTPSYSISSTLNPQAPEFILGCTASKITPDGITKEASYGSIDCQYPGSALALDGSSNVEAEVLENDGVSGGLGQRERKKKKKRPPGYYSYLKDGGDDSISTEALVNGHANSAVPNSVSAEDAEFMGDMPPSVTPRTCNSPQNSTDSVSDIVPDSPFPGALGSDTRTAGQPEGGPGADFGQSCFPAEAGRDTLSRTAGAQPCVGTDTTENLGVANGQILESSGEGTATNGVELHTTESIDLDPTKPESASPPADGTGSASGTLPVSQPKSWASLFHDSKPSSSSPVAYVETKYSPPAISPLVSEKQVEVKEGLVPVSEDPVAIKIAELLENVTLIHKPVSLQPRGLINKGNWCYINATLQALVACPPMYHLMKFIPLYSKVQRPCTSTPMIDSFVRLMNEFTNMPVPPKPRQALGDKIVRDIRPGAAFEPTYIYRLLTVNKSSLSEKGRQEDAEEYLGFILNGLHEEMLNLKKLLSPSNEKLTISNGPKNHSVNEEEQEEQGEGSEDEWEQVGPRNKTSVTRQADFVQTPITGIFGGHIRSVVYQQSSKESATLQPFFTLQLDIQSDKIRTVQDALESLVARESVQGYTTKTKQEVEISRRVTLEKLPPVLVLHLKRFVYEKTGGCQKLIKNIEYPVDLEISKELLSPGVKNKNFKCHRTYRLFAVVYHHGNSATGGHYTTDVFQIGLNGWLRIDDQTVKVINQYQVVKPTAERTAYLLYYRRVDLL
UniProt Q9UHP3, sequence (Q9UHP3 whole entry): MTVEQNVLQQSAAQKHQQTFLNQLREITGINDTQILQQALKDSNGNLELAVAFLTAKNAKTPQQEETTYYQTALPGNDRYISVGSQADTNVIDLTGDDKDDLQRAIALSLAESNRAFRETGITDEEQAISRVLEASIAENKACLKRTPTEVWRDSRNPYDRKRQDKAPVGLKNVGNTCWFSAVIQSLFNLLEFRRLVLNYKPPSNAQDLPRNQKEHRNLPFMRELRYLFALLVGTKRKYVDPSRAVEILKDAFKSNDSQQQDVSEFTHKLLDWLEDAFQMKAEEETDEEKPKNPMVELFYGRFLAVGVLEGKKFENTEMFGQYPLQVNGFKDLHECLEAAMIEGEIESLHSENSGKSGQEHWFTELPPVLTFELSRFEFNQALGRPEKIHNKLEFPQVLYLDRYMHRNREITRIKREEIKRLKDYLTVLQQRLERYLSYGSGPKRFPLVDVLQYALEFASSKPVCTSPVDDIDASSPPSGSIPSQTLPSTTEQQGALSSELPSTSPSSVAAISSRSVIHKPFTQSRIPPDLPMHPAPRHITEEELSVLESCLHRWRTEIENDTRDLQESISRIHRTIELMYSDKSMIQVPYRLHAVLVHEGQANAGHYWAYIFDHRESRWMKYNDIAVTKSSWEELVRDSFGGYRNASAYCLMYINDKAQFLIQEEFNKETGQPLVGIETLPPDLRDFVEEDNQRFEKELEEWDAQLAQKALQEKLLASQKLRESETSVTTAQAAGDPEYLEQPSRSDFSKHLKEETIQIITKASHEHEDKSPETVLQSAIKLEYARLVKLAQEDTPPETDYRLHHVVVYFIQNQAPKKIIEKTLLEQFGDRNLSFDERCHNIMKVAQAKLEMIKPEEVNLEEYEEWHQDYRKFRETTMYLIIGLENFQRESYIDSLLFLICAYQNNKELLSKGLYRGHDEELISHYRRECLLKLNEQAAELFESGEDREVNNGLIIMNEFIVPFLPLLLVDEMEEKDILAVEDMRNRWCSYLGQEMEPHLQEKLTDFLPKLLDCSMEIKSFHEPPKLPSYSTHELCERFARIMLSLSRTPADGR
UniProt Q9H9J4, sequence (Q9H9J4 whole entry): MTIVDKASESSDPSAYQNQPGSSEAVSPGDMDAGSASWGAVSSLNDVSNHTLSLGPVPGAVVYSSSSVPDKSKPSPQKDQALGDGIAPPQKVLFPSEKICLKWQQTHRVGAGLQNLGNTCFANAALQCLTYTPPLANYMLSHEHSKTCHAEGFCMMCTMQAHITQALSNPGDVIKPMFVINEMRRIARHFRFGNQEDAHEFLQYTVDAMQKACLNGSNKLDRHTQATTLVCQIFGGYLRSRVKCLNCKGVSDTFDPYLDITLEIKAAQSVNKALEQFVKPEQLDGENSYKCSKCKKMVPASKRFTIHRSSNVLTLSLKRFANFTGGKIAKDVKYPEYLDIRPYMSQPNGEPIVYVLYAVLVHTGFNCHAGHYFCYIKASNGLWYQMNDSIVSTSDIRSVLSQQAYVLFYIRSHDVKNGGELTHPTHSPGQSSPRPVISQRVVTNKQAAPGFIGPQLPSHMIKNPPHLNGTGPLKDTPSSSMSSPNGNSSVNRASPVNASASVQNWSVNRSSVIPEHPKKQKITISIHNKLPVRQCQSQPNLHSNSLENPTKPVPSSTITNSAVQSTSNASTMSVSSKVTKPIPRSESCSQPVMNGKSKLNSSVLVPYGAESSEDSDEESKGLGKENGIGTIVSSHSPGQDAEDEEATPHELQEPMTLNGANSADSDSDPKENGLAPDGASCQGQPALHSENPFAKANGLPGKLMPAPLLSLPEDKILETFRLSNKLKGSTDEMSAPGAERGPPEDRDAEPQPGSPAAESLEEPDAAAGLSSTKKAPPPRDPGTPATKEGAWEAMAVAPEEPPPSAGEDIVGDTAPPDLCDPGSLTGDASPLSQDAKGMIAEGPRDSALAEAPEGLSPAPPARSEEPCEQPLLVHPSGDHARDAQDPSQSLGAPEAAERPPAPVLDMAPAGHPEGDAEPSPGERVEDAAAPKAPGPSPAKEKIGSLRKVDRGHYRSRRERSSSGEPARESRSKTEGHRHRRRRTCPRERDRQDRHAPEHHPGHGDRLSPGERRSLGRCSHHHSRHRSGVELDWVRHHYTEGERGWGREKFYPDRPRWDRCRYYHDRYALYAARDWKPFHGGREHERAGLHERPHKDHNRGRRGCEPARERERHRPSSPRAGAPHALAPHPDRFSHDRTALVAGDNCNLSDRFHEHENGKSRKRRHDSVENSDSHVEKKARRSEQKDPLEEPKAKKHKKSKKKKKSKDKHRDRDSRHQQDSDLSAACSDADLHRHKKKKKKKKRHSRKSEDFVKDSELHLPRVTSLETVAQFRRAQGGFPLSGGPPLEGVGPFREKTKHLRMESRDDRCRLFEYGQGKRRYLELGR
UniProt Q86UV5, sequence (Q86UV5 whole entry): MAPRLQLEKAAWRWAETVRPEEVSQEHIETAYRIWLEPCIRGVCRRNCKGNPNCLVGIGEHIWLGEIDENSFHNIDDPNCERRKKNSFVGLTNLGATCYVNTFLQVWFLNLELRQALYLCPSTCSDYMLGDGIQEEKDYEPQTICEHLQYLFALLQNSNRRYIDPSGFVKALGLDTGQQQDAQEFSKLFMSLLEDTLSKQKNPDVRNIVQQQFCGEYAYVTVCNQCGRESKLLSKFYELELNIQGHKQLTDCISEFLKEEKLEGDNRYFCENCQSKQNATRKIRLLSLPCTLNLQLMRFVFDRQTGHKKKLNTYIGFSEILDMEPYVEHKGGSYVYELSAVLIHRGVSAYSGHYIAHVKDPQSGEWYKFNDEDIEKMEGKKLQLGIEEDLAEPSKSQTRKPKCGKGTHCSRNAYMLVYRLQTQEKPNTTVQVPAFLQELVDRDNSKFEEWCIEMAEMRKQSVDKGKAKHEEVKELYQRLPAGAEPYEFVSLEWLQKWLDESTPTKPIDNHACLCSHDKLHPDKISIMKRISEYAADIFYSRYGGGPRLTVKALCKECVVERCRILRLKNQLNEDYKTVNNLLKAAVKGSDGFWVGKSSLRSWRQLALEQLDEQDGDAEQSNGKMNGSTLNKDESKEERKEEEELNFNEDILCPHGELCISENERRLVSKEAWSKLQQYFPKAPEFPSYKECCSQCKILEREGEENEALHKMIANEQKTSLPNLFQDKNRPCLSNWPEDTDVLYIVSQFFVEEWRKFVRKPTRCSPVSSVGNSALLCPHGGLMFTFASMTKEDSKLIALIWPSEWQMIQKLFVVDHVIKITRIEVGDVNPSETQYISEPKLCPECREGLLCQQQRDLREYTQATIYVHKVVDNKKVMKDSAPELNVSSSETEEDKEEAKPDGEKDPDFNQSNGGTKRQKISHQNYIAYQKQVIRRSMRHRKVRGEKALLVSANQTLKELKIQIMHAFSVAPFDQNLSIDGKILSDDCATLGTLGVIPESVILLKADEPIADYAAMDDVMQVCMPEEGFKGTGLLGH
UniProt Q96G74, sequence (Q96G74 whole entry): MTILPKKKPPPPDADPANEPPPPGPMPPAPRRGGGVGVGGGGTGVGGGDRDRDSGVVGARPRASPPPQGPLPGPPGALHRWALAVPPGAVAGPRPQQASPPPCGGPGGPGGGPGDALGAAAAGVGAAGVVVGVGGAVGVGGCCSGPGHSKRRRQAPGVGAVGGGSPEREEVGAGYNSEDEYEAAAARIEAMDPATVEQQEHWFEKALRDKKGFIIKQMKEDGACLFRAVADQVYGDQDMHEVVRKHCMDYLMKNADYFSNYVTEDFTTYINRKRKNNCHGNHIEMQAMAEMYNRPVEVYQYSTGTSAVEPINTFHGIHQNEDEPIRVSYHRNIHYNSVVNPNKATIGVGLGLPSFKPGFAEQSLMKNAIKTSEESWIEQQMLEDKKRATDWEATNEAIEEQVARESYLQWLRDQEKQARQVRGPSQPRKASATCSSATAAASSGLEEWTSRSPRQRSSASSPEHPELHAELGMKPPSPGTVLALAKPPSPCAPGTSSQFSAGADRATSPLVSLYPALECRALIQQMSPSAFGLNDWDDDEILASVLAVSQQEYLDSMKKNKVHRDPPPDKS
UniProt Q96FW1, sequence (Q96FW1 whole entry): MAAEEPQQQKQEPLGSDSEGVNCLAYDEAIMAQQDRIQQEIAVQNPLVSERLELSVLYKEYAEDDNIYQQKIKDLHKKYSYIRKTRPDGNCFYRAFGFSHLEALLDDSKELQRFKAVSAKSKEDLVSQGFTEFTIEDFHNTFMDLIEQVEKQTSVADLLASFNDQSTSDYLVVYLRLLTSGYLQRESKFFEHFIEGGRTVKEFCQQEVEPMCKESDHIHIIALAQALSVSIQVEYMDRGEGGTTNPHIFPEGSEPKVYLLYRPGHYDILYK

Target | log2 ratio of Biotin-Ahx-Ub-VS probe labelling [1] | log2 ratio of Biotin-Ahx-Ub-VS probe labelling [2] | log2 ratio of Biotin-Ahx-Ub-VS probe labelling [3] | log2 ratio of Biotin-Ahx-Ub-VS probe labelling [4] | log2 ratio of Biotin-Ahx-Ub-VS probe labelling [5] | log2 ratio of Biotin-Ahx-Ub-VS probe labelling [6] | log2 ratio of Biotin-Ahx-Ub-VS probe labelling [7] | log2 ratio of Biotin-Ahx-Ub-VS probe labelling [8] | log2 ratio of Biotin-Ahx-Ub-VS probe labelling [9] | log2 ratio of Biotin-Ahx-Ub-VS probe labelling [10] | log2 ratio of Biotin-Ahx-Ub-VS probe labelling [11] | log2 ratio of Biotin-Ahx-Ub-VS probe labelling [12] | log2 ratio of Biotin-Ahx-Ub-VS probe labelling [13] | log2 ratio of Biotin-Ahx-Ub-VS probe labelling [14] | log2 ratio of Biotin-Ahx-Ub-VS probe labelling [15] | log2 ratio of Biotin-Ahx-Ub-VS probe labelling [16] | log2 ratio of Biotin-Ahx-Ub-VS probe labelling [17] | log2 ratio of Biotin-Ahx-Ub-VS probe labelling [18]
USP47 (UniProt Q96K76) | -0.233 | -0.0445 | 0.00775 | -0.363 | 0.145 | -0.299 | -0.276 | -0.708 | -0.108 | -0.366 | 0.0602 | -0.137 | 0.0163 | -0.243 | -0.458 | -0.679 | -0.241 | 
ATXN3 (UniProt P54252) | -0.0377 | 0.0273 | -0.0841 | -0.487 | -0.327 | -0.303 | -0.0822 | -0.171 | -0.116 | -0.268 | -0.254 | -0.156 | -0.305 | -0.206 | -0.0451 | -0.0869 | -1.02 (active) | 
USP46 (UniProt P62068) | -0.0299 | -0.0303 | 0.206 | -0.116 | -0.0331 | -0.248 | -0.103 | -0.0865 | -0.0696 | -0.323 | 0.0828 | -0.198 | 0.0653 | 0.0564 | 0.118 | 0.0832 | -0.509 | 0.045
USP15 (UniProt Q9Y4E8) | -0.00677 | 0.017 | -0.0215 | -0.269 | -0.339 | -0.338 | -0.104 | -0.325 | -0.245 | -0.374 | -0.116 | -0.163 | -0.364 | -0.255 | 0.0921 | -0.327 | -0.77 | 
USP42 (UniProt Q9H9J4) | 0.361 | -0.342 | -0.295 | -0.305 | -0.42 | -0.0896 | 0.113 | 0.381 | 0.125 | 0.374 | 0.49 | 0.0331 | -0.72 | -0.299 | -0.0821 | -0.125 | 0.584 | 
USP10 (UniProt Q14694) | -0.156 | -0.0602 | -0.0935 | -0.0758 | -0.166 | -0.0336 | -0.0298 | -0.165 | -0.0878 | -0.256 | -0.128 | -0.22 | 0.0316 | -0.0499 | -0.115 | -0.0176 | -0.249 | 
PRPF8 (UniProt Q6P2Q9) | 0.0577 | -0.0808 | -0.0383 | -0.109 | -0.0419 | -0.249 | 0.147 | 0.15 | 0.137 | 0.0499 | -0.0129 | 0.139 | -0.152 | -0.103 | 0.164 | -0.228 | 0.0652 | 
USP14 (UniProt P54578) | -0.0633 | 0.0378 | -0.306 | -0.639 | -0.518 | -0.00359 | -0.188 | -0.184 | 0.051 | -0.437 | -0.178 | -0.0389 | -0.0892 | 0.0427 | 0.00941 | -0.0561 | -0.675 | 
VCPIP1 (UniProt Q96JH7) | -0.221 | -1.63 (active) | -0.946 | -0.492 | -0.305 | -0.056 | -1.46 (active) | -1.21 (active) | -0.628 | -0.412 | -1.34 (active) | -0.205 | -0.518 | -0.707 | -0.226 | -0.695 | -2.08 (active) | 
UniProt Q9UGI0 | 0.11 | -0.241 | -0.605 | -1.13 (active) | -0.702 | -0.423 | -0.555 | -0.519 | -0.47 | -0.661 | -0.315 | 0.214 | -0.804 | -0.704 | 0.145 | -0.705 | -1.16 (active) | 
USP25 (UniProt Q9UHP3) | -0.0734 | -0.0952 | -0.722 | -0.62 | -0.368 | 0.0415 | -0.392 | -0.444 | -0.307 | -0.446 | -0.133 | -0.102 | -0.276 | -0.149 | 0.0208 | -0.419 | -1.21 (active) | 
USP9X (UniProt Q93008) | -0.0684 | -0.269 | -0.142 | -0.264 | -0.347 | -0.336 | -0.0452 | -0.0218 | -0.239 | -0.36 | -0.111 | 0.0487 | -0.264 | -0.191 | -0.0136 | -0.446 | -0.734 | -0.125
OTUD4 (UniProt Q01804) | 0.0776 | -0.761 | -0.763 | -0.46 | -0.413 | -0.109 | 0.0839 | -0.0534 | -0.136 | 0.02 | -0.0939 | -0.131 | -2.71 (active) | -0.397 | 0.0366 | -0.354 | -0.972 | -0.457
OTUD5 (UniProt Q96G74) | -0.09 | 0.0244 | -0.556 | -0.67 | -0.615 | -0.0917 | -0.331 | -0.13 | -0.315 | -0.685 | -0.104 | -0.27 | -0.519 | -0.238 | -0.0992 | -0.442 | -0.995 | 
YOD1 (UniProt Q5VVQ6) | 0.253 | 0.0444 | 0.0365 | -0.412 | -0.152 | 0.18 | -0.323 | -0.308 | 0.241 | -0.155 | -0.266 | 0.106 | 0.0345 | 0.0106 | 0.189 | 0.0867 | -0.836 | 
USP24 (UniProt Q9UPU5) | -0.191 | -0.0286 | -0.426 | -0.579 | -0.301 | -0.575 | -0.201 | -0.537 | -0.319 | -0.639 | -0.322 | -0.475 | -0.116 | 0.00205 | 0.122 | -0.238 | -1.4 (active) | -0.346
USP48 (UniProt Q86UV5) | -0.00536 | -0.0207 | -0.24 | -0.338 | -0.249 | -0.456 | -0.25 | -0.217 | -0.179 | -0.251 | 0.0264 | -0.519 | -0.56 | -0.21 | -0.0126 | -0.405 | -0.545 | 
OTUB1 (UniProt Q96FW1) | -0.0296 | 0.137 | -0.0525 | -0.264 | -0.26 | 0.0388 | 0.388 | 0.123 | 0.281 | 0.165 | -0.174 | 0.116 | -0.247 | -0.422 | 0.252 | -0.0321 | -0.286 | 
